About 79,000 compounds went through this panel and 15% of them were active in at least one assay; those are over-represented in the sample as a whole. No stated cut-off is given here; in the data, active means growth inhibition above about 70%; inactive means the rest.
Assays:
[1] = NCI Yeast Anticancer Drug Screen. Data for the rad50 strain (AID 155);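 further: 0% = growth of vehicle-only cultures of the same strain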; details: S. cerevisiae rad50 strain growth inhibition; at 50.0 µM; hits give high values
Outline: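 Genetically altered yeast (DNA repair pathway); compound treatment; growth inhibition vs vehicle ctrl.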

[2] = NCI Yeast Anticancer Drug Screen. Data for the mec2-1 strain (AID 157); details: S. cerevisiae mec2-1 strain, at 50.0 µM, hits give high values
Outline: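 Growth inhibition is read against vehicle-treated controls after compound exposure of the mec2-1 yeast strain, which is defective in DNA damage repair or cell cycle control.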

[3] = NCI Yeast Anticancer Drug Screen. Data for the sgs1 mgt1 strain (AID 161);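 further: 0% = growth of cultures given vehicle only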; details: S. cerevisiae sgs1 mgt1 strain, at 50.0 µM, hits give high values
Outline: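 Compounds are added to genetically altered yeast, and growth is compared with cultures given vehicle alone to give percent inhibition.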

[4] = NCI Yeast Anticancer Drug Screen. Data for the cln2 rad14 strain (AID 165);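 further: 0% = growth equal to vehicle treated cultures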; details: S. cerevisiae cln2 rad14 strain, at 50.0 µM, hits give high values
Outline: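 Growth inhibition, relative to vehicle-treated controls, is the read-out. The test organism is a yeast strain with defined genetic alterations, cln2 rad14.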

[5] = NCI Yeast Anticancer Drug Screen. Data for the bub3 strain (AID 167); details: S. cerevisiae bub3 mutant strain, at 50.0 µM, hits give high values
Outline: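 Yeast carrying a defined mutation is treated with each compound, and growth is compared with that of vehicle-exposed cells to give inhibition.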

[6] = NCI Yeast Anticancer Drug Screen. Data for the mlh1 rad18 strain (AID 175); details: S. cerevisiae mlh1 rad18 strain growth inhibition; at 50.0 µM; hits give high values
Outline: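 Cells of a genetically altered yeast strain, deficient in DNA damage repair, were treated with compound. Their growth was then compared with that of vehicle-treated cultures to give inhibition.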

Measured: growth inhibition

O=C(OCCOCCOC(=O)C(Cl)(Cl)Cl)C(Cl)(Cl)Cl
inactive: [1] -47% | [2] -33.1% | [3] -29.4% | [4] 39.2% | [5] -46.6% | [6] 7.95%

COc1ccc2[nH]cc(CCN)c2c1
inactive: [1] 3.95% | [2] -12.4% | [3] -13.5% | [4] -10.4% | [5] 3.6% | [6] -24.1%

CC12CC(=O)C3C(CCC4CC=CCC43C)C1CCC2=O (stereo not given)
inactive: [1] 22.1% | [2] -12.5% | [3] 28.1% | [4] 5.8% | [5] 10% | [6] 24.5%

NC(=Nc1ccccc1)N/N=C/c1c[nH]c2ccccc12
inactive: [1] -15.2% | [2] -14.9% | [3] -20.2% | [4] 3.45% | [5] -7.15% | [6] -50%

O=P1(c2ccccc2)NC2CCCCC2N1 (stereo not given)
inactive: [1] 24.2% | [2] -8.05% | [3] -5.3% | [4] -87% | [5] -0.9% | [6] 2.95%

O=P1(N(CCCl)CCCl)OC(c2ccccc2)=CCN1c1ccccc1 (stereo not given)
inactive: [1] 0.6% | [2] 20.1% | [3] 57.2% | [4] 32.4% | [5] 50% | [6] 34.6%

O=NNc1ccc(Cl)cn1
inactive: [1] -11.5% | [2] 3.75% | [3] 3.1% | [4] -1.45% | [5] -18.3% | [6] 3.3%

COc1ccc2c(c1)C(=O)C(N)C2 (stereo not given)
inactive: [1] 2% | [2] 1.95% | [3] 0.5% | [4] -21.6% | [5] 7.4% | [6] 20.1%

[CH3][Pb]([CH3])([CH3])[O]C(=O)c1ccc([N+](=O)[O-])cc1
inactive: [1] 28.7% | [2] -41% | [3] 25.1% | [4] 8.8% | [5] 1.15% | [6] 42.2%

C=C(C(=O)OC1CC2CCC(C1)[N+]2(C)[O-])c1ccccc1 (stereo not given)
inactive: [1] 7.4% | [2] -6% | [3] -19.4% | [4] -2.95% | [5] 3.1% | [6] -23.3%

Cc1cc(-n2c(C)nc3ccccc3c2=O)on1
inactive: [1] -35.1% | [2] -15.7% | [3] -4.15% | [4] -47.5% | [5] 8.9% | [6] 3.75%

CC12C(=O)C(C)(C(c3ccccc3)=C1c1ccccc1)C1(C#N)NC21C#N (stereo not given)
inactive: [1] 14.9% | [2] 2.65% | [3] 22.8% | [4] 18.2% | [5] 13.8% | [6] 40%

CN(C)CCSC(c1ccccc1)c1ccc(Br)cc1 (stereo not given)
inactive: [1] 32.5% | [2] 20.1% | [3] 52.4% | [4] 58.6% | [5] 34.4% | [6] 62.2%

COC(=O)c1nc(-c2ccc3c(n2)C(=O)C(N)=C(OC)C3=O)c(N)c(-c2ccc(OC)c(OC)c2O)c1C
inactive: [1] 58% | [2] 7.25% | [3] 36.1% | [4] 26.2% | [5] 23.2% | [6] 47.5%

CC(C)(CBr)COP1(=O)NCC(C)(C)CO1 (stereo not given)
inactive: [1] 13.7% | [2] -3.7% | [3] 3.85% | [4] 20.4% | [5] 4.2% | [6] 10.8%

Cc1ccc2[nH]c(=S)n(-c3ccc(Cl)cc3)c(=O)c2c1
inactive: [1] 9.3% | [2] 25.5% | [3] 29.9% | [4] 18.8% | [5] 24% | [6] -2.05%

O=c1[nH]cc(N=Cc2ccccc2Cl)c(=O)[nH]1.[Cl][Pt][Cl]
inactive: [1] 20.4% | [2] -5.75% | [3] -18.1% | [4] 1.95% | [5] 1.55% | [6] -9.05%

COP(=O)(OC)C1(C(C)(C)C)CO1 (stereo not given)
inactive: [1] -1.75% | [2] -4.9% | [3] 0.65% | [4] -23.1% | [5] -11.6% | [6] 0.5%

NCCN.NCCN.[Cl-].[O]=[Re]=[O]
inactive: [1] -8.05% | [2] -8.55% | [3] 6.4% | [4] -62.5% | [5] -22.4% | [6] -0.6%

COc1ccc([As]=O)cc1[N+](=O)[O-] (stereo not given)
inactive: [1] 13.2% | [2] 1.15% | [3] 11.1% | [4] 14.2% | [5] -19% | [6] 8.2%

From PubChem BioAssay (NCI)
